This is an account of results in PubChem BioAssay (Tox21).

Test [1] in a line: qHTS assay to identify small molecule agonists of H2AX - cell viability counter screen (AID 1224847; calls by dose curve; further: nearly all actives have a fitted effect of over 30% in size; further: potency means the concentration at half of the fitted maximal effect). The method in brief:
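Viability of CHO-K1 (wild type) cells after 3 hr compound exposure was measured by CellTiter-Glo luminescence.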

Test [2] is described as follows: qHTS assay to identify small molecule agonists of the estrogen related receptor (ERR) signaling pathway from Tox21 library (AID 1224849; calls by dose curve; further: nearly all actives have a fitted effect of over 15% in size). The conditions noted are these: ERR reporter cell line, ONE-Glo luciferase, 18 h; at 92.4 µM (top of the series) unless noted. Put shortly:
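Agonist signal is luciferase luminescence from an ERR reporter cell line treated 18 h at 37 C with DMSO-dissolved compounds, read 30 min after ONE-Glo addition at room temperature.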

The nature of test [3]: qHTS RealTime-Glo MT Cell Viability Assay in HepG2 cells - 24 hour (AID 1224867). Further: nearly all actives have a fitted effect of over 50% in size. Further: potency means the concentration at half of the fitted maximal effect. The method in brief:
(§1)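 Cells + NanoLuc/prosubstrate dispensed (600 cells/well) → 5 h at 37 C/5% CO2 → compounds in DMSO transferred → 40 h incubation at 37 C, luminescence read at 0, 8, 16, 24, 32, 40 h.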

The nature of test [4]: A CellTox Green Cytotoxicity Assay to monitor cytotoxicity in HEK293 cells - 0 hour (AID 1224869). Further: nearly all actives have a fitted effect of over 50% in size. Put shortly: (§2)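 Cytotoxicity was tracked continuously in HEK293 cells by a DNA-binding dye excluded from viable cells. Compounds were transferred in DMSO 5 h after seeding; fluorescence was recorded at intervals up to 40 h.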
A short description of test [5]: qHTS RealTime-Glo MT Cell Viability Assay in HepG2 cells - 40 hour (AID 1224870). Further: nearly all actives have a fitted effect of over 50% in size. Further: potency means the concentration at half of the fitted maximal effect. Put shortly: (§3)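 HepG2 cells mixed with RealTime-Glo MT reagents (NanoLuc plus cell-permeant prosubstrate) were seeded at 600 cells/well, incubated 5 h at 37 C/5% CO2, then pinned with compounds in DMSO; nonlytic luminescence tracked viability during 40 h treatment.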
Test [6] can be described thus: A CellTox Green Cytotoxicity Assay to monitor cytotoxicity in HEK293 cells - 40 hour (AID 1224871). Further: nearly all actives have a fitted effect of over 45% in size. Further: potency means the concentration at half of the fitted maximal effect. The method in brief:
as §2

Test [7] in a line: qHTS RealTime-Glo MT Cell Viability Assay in HepG2 cells - 8 hour (AID 1224873). Further: nearly all actives have a fitted effect of over 55% in size. Further: potency means the concentration at half of the fitted maximal effect. Put shortly: as §3
Test [8] in a line: A CellTox Green Cytotoxicity Assay to monitor cytotoxicity in HEK293 cells - 24 hour (AID 1224875). Further: nearly all actives have a fitted effect of over 45% in size. Further: potency means the concentration at half of the fitted maximal effect. Put shortly:
as §2

Test [9] can be described thus: A CellTox Green Cytotoxicity Assay to monitor cytotoxicity in HepG2 cells - 16 hour (AID 1224876). Further: nearly all actives have a fitted effect of over 45% in size. Further: potency means the concentration at half of the fitted maximal effect. Put shortly:
(§4)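 Real-time, homogeneous cytotoxicity readout: dead-cell DNA staining by CellTox Green in HepG2 monolayers, fluorescence measured at timed intervals up to 40 h of continuous compound exposure.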

The nature of test [10]: A CellTox Green Cytotoxicity Assay to monitor cytotoxicity in HepG2 cells - 24 hour (AID 1224878). Further: nearly all actives have a fitted effect of over 45% in size. Further: potency means the concentration at half of the fitted maximal effect. The method in brief:
as §4

Test [11] is described as follows: A CellTox Green Cytotoxicity Assay to monitor cytotoxicity in HepG2 cells - 40 hour (AID 1224879). Further: nearly all actives have a fitted effect of over 40% in size. Further: potency means the concentration at half of the fitted maximal effect. The method in brief: as §4
A short description of test [12]: A CellTox Green Cytotoxicity Assay to monitor cytotoxicity in HEK293 cells - 32 hour (AID 1224881). Further: nearly all actives have a fitted effect of over 40% in size. Further: potency means the concentration at half of the fitted maximal effect. Put shortly:
as §2

Test [13] in a line: A CellTox Green Cytotoxicity Assay to monitor cytotoxicity in HepG2 cells - 0 hour (AID 1224882). Further: nearly all actives have a fitted effect of over 35% in size. Put shortly: as §4
Test [14] in a line: qHTS assay to identify small molecule antagonists of the estrogen related receptor (ERR) signaling pathway from Tox21 library (AID 1224848). Further: nearly all actives have a fitted effect of over 50% in size. Further: potency means the concentration at half of the fitted maximal effect. The method in brief: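 Cells: ERR line, 2,000/well; 6 h preincubation 37 C/5% CO2. Cpd in DMSO via pin tool; 18 h, 37 C. ONE-Glo, 30 min RT, luminescence.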
The nature of test [15]: qHTS RealTime-Glo MT Cell Viability Assay in HEK293 cells - 32 hour (AID 1224868). Further: nearly all actives have a fitted effect of over 50% in size. Further: potency means the concentration at half of the fitted maximal effect. Put shortly:
(§5)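 Tox21 10K qHTS, HEK293, 600 cells/well, RealTime-Glo reagent co-dispensed with cells; 5 h preincubation, compound by pintool, 37 C, luminescence at 0–40 h.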

Test [16] can be described thus: qHTS RealTime-Glo MT Cell Viability Assay in HEK293 cells - 16 hour (AID 1224872). Further: nearly all actives have a fitted effect of over 50% in size. Further: potency means the concentration at half of the fitted maximal effect. Put shortly: as §5
Test [17] can be described thus: qHTS RealTime-Glo MT Cell Viability Assay in HEK293 cells - 40 hour (AID 1224874). Further: nearly all actives have a fitted effect of over 50% in size. Further: potency means the concentration at half of the fitted maximal effect. The note with it: RealTime-Glo luminescence; max response: stronger effect = lower value. The method in brief:
(§6)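 Nonlytic bioluminescent viability monitoring. HEK293 at 600 cells/well with reagent; 5 h settle; compound transfer by pintool; plates held at 37 C and read at set time points.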

A short description of test [18]: qHTS RealTime-Glo MT Cell Viability Assay in HEK293 cells - 0 hour (AID 1224880). Further: nearly all actives have a fitted effect of over 45% in size. Further: potency means the concentration at half of the fitted maximal effect. Put shortly: as §6
The nature of test [19]: qHTS RealTime-Glo MT Cell Viability Assay in HepG2 cells - 32 hour (AID 1224877). Further: nearly all actives have a fitted effect of over 55% in size. Further: potency means the concentration at half of the fitted maximal effect. Put shortly: as §1

Several values for one entry are separate records, joined by “and”; a condition that tells them apart may be missing. Equal values may be shown once. Inconclusive results are not listed. Where a structure was tested more than once in an assay, its records may differ in their call. Activity calls are given as the source filed them. Unless noted, the call rests on the fitted dose curve; in most records, active means well fitted curve in the direction sought with a large enough effect in the repeat runs; inconclusive means weak or mixed curves; inactive means no such curve, though single readings can be large; an effect the other way counts as inactive or inconclusive.
On the % scale 0 is the no-effect control and ±100 the full control effect.

Turning to `CC(=O)C(Cl)(Cl)Cl`, the Potency in test [1] was 30.8 µM (active). Moreover, the activity change, positive = activation in test [2] was -67.8% (inactive). Moreover, the Potency entry in test [3], in [4], in test [5], in [6], in [7] and in [8] was “inactive” throughout. Also, the Potency entry in test [9], in test [10], in test [11], in test [12] and in test [13] was “inactive” each time.
For the compound `O=c1c(C2CC(c3ccc(-c4ccc(Br)cc4)cc3)Cc3ccccc32)c(O)sc2ccccc12` (stereo not drawn), the Potency entry in test [1], in [15], in test [6], in test [16], in test [8] and in [9] was “inactive” throughout. Moreover, the Potency result in test [10], in test [11], in test [12] and in test [13] was “inactive” throughout. Further, the Potency in [14] was 7.5 µM (active). Besides, the activity change, positive = activation in [2] was -54.2% [at 42.5 µM] (inactive). Further, the max response in test [17] was -20.8% (inactive).
`O=C1c2ccccc2C(=O)C1C(=O)C(c1ccccc1)c1ccc(Cl)cc1` (stereo not drawn): the Potency result in test [1], in test [3], in test [15], in test [4], in [5] and in [6] was “inactive” in each case. The Potency entry in test [16], in [7], in [18], in [12] and in test [13] was “inactive” in each case. Further, the activity change, positive = activation in test [2] is -59.3% (inactive). Also, the Potency is 49 µM (active) in test [9] and 54.9 µM (active) in test [10].
`CC(C)CC(C)(c1ccc(O)cc1)c1ccc(O)cc1`: the Potency was 101 µM (active) and 89.8 µM (active) in [1]; 54.6 µM (active) and inactive in test [14]; 39 µM (active) in test [15]; 55.1 µM (active) in test [6]; 43.8 µM (active) and inactive in [16]; 27.6 µM (active) in test [17]. Besides, the Potency in [10] is 43.8 µM (active); in test [12] it was 49.1 µM (active). Further, in [2], the activity change, positive = activation was -67.3% (inactive) and -18.5% (inactive). Besides, the Potency result in [4], in test [5], in test [19], in [18] and in test [13] was “inactive” each time.
Turning to `O=c1ssc(Cl)c1Cl`, the Potency in test [1] is 89.8 µM (active); in test [3], 21.9 µM (active); in test [15] it was 15.5 µM (active); in [5], 21.9 µM (active); in test [6], 21.9 µM (active); in [16] it was 17.4 µM (active). Besides, the Potency is 21.9 µM (active) in test [7]; 13.8 µM (active) in test [17]; 38.9 µM (active) in [8]; 19.5 µM (active) in test [9]; 21.9 µM (active) in test [19]; 19.5 µM (active) in [10]. Besides, the Potency in [11] is 19.5 µM (active); in test [18] it was 24.5 µM (active). Moreover, in [2], the activity change, positive = activation was -17.9% (inactive). For the same compound, the Potency result in [4] and in test [13] was “inactive” each time.
As for `Cc1cc(N=Nc2ccccc2C)ccc1N`, the Potency is 113 µM (active) and 89.8 µM (active) in test [1]; 21.9 µM (active) in [15]; 49 µM (active) in [6]; 21.9 µM (active) and 19.5 µM (active) in test [16]; 21.9 µM (active) in test [17]; 21.9 µM (active) and 19.5 µM (active) in [11]. Besides, the Potency result in [14], in test [4], in [5], in test [9], in test [19] and in test [10] was “inactive” in each case. In addition, the Potency result in test [18] was “inactive”. Further, the activity change, positive = activation in test [2] is 34.9% (active) and 43.7% (active).
For the compound `O=S(=O)(c1ccc(Cl)cc1)c1ccc(Cl)cc1`, the Potency was 57.3 µM (active) in test [1] and 13.9 µM (active) in [14]. Further, the activity change, positive = activation in test [2] was -35.9% (inactive). The Potency entry in test [3], in test [4], in test [19], in [10], in test [11] and in test [18] was “inactive” each time. Also, in test [13], the Potency entry is “inactive”.
Turning to `Cc1cc(C(C)(C)c2cc(C)c(O)c(C)c2)cc(C)c1O`, the Potency in [1] was 109 µM (active); in test [14], 26.4 µM (active); in test [15], 18.9 µM (active); in test [16] it was 23.7 µM (active); in test [17] it was 18.9 µM (active). Further, the activity change, positive = activation in test [2] was -83.8% (inactive). The Potency result in test [4], in test [5], in test [8], in [18] and in test [12] was “inactive” in each case.
As to `CC(Cc1ccc(C(C)(C)C)cc1)CN1C[C@@H](C)O[C@@H](C)C1` (stereo partly drawn), the Potency in test [1] is 63.5 µM (active); in [6], 49 µM (active); in [8], 49 µM (active); in test [12], 49 µM (active). Further, in test [2], the activity change, positive = activation was -8.81% (inactive). Moreover, the Potency result in test [3], in [15], in test [4], in test [5], in [7] and in [19] was “inactive” each time. Further, in test [18], the Potency result was “inactive”.
On to `c1ccc2c(c1)[nH]c1cnccc12`, for which the Potency entry in test [1], in [3], in [15], in test [4], in test [5] and in [6] was “inactive” each time. In addition, the Potency entry in test [16], in [7], in [8], in [9], in test [19] and in test [10] was “inactive” throughout. In addition, the Potency result in test [11], in test [18] and in [12] was “inactive” each time. The max response in test [17] was 0.679% (inactive).
For the compound `c1ccc(Nc2ccc3ccccc3c2)cc1`, the Potency in test [1] was 100 µM (active) and 80 µM (active); in test [11] it was 48.7 µM (active). Also, the activity change, positive = activation in [2] was 53.3% (active) and 56% (active). Besides, the Potency entry in test [3], in [4], in [5], in test [6], in test [8] and in [9] was “inactive” each time. Also, the Potency entry in test [19], in [18], in [12] and in test [13] was “inactive” each time.
For the compound `CCCCCCCCCCCCCCCC[N+](C)(C)C`, the Potency was 54.6 µM (active) and 101 µM (active) and 49.2 µM (active) in [1]; “inactive and 49 µM (active) and 23.9 µM (active)” in [3]; 9.42 µM (active) and 21.9 µM (active) and 8.49 µM (active) in test [15]; 24.5 µM (active) and 21.3 µM (active) in [5]; 23.7 µM (active) and 43.6 µM (active) and 23.9 µM (active) in test [6]; 10.6 µM (active) and 21.9 µM (active) in test [16]. The Potency result in test [7] is “inactive and 49 µM (active)”; in test [17] it was 8.4 µM (active) and 21.9 µM (active) and 9.52 µM (active); in test [8] it was 23.7 µM (active) and 43.6 µM (active) and 19 µM (active); in test [9], 23.7 µM (active) and 49 µM (active) and 23.9 µM (active); in test [19], 43.6 µM (active) and 23.9 µM (active); in [10] it was 21.1 µM (active) and 23.9 µM (active). Further, the Potency in test [11] is 21.1 µM (active) and 13.8 µM (active) and 21.3 µM (active); in [12] it was 23.7 µM (active) and 43.6 µM (active) and 23.9 µM (active). Also, the Potency result in test [4] and in test [13] was “inactive” in each case.
